Measurements published in PMC3218832.

Experiments:
Assay in all cases: protein binding microarray; high values mean tight binding
Details in all cases: dsDNA, one strand shown
[1] = molecular target: RELARELA (p65 homodimer) (Homo sapiens, UniProt Q04206 1-307)
[2] = molecular target: p50p50 homodimer (Homo sapiens, UniProt P19838 7-356)
[3] = molecular target: T1, p52p52 homodimer (Homo sapiens, UniProt Q00653 4-332)
T1 sequence: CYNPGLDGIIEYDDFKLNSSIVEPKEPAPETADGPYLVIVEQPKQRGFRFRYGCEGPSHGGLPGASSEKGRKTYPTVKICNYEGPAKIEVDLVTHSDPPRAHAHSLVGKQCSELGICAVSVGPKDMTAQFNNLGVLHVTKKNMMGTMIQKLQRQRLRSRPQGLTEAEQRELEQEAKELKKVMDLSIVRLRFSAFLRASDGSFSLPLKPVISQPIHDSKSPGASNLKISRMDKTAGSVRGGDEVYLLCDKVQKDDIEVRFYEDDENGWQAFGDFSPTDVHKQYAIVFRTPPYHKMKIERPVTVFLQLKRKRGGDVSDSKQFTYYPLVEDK

[4] = molecular target: RELA (p65) subunit of heterodimer;p50 subunit (Homo sapiens;Homo sapiens, UniProt Q04206;P19838 1-307;7-356)
Chain of RELA (p65) subunit of heterodimer;p50 subunit (Q04206 1-307, chain 1 of 2): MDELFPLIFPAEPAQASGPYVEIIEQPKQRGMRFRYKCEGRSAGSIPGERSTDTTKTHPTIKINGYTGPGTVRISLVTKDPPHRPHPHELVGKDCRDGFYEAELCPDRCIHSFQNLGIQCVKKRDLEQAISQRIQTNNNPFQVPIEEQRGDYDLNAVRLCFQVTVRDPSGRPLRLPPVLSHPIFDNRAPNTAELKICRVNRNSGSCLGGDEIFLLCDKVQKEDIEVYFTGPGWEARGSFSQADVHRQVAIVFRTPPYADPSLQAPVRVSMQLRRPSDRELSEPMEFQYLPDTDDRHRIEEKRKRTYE
Chain of RELA (p65) subunit of heterodimer;p50 subunit (P19838 7-356, chain 2 of 2): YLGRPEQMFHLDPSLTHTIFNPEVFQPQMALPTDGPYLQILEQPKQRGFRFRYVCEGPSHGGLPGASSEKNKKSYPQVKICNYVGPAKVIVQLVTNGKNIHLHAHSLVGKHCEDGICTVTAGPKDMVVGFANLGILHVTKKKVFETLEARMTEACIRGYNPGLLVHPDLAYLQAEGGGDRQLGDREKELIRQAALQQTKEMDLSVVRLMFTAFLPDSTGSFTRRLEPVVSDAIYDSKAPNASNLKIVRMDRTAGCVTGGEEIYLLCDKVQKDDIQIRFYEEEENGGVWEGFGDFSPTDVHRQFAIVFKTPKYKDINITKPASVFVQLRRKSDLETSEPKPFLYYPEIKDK

[5] = molecular target: RELA (p65) subunit of heterodimer;p52 subunit (Homo sapiens;Homo sapiens, UniProt Q04206;Q00653 1-307;4-332)
[6] = molecular target: RELB subunit;p50 subunit (Homo sapiens;Homo sapiens, UniProt Q01201;P19838 120-401;7-356)
[7] = molecular target: T2, RELB subunit;p52 subunit (Homo sapiens;Homo sapiens, UniProt Q01201;Q00653 120-401;4-332)
T2 sequence 1: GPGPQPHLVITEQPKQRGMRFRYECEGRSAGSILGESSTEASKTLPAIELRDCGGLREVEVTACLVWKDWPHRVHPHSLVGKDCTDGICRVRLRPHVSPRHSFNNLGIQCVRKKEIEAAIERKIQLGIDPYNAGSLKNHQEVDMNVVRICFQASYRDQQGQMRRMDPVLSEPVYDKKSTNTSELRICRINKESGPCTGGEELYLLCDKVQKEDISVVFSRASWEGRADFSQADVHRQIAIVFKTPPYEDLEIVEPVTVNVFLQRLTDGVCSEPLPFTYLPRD
T2 sequence 2: T1 sequence

[8] = molecular target: C-Rel subunit;p50 subunit (Homo sapiens;Homo sapiens, UniProt Q04864;P19838 1-285;7-356)
[9] = molecular target: T3, C-Rel subunit;p52 subunit (Homo sapiens;Homo sapiens, UniProt Q04864;Q00653 1-285;4-332)
T3 sequence 1: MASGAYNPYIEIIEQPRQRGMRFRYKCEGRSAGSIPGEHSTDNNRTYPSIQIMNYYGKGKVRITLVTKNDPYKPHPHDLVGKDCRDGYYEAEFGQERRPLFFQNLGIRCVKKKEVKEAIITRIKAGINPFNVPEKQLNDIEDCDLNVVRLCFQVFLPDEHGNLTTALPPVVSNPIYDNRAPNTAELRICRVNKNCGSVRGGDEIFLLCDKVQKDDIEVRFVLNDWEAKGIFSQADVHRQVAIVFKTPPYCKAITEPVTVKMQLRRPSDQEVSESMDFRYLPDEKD
T3 sequence 2: T1 sequence

Chain of RELARELA (p65 homodimer) (Q04206 1-307): as the sequence (Q04206 1-307, chain 1 of 2) above
Chain of p50p50 homodimer (P19838 7-356): as the sequence (P19838 7-356, chain 2 of 2) above

GAAGTTGTCCT
binding signal [1]: -0.136 z-score
binding signal [2]: -1.05 z-score
binding signal [3]: -0.601 z-score
binding signal [4]: -0.859 z-score
binding signal [5]: -0.716 z-score
binding signal [6]: -0.826 z-score
binding signal [7]: -0.62 z-score
binding signal [8]: -0.931 z-score
binding signal [9]: -0.642 z-score

CAGGAGGTCCT
binding signal [1]: 0.426 z-score
binding signal [2]: -1.52 z-score
binding signal [3]: -0.389 z-score
binding signal [4]: -0.781 z-score
binding signal [5]: -0.822 z-score
binding signal [6]: -0.523 z-score
binding signal [7]: -0.466 z-score
binding signal [8]: -0.953 z-score
binding signal [9]: -0.415 z-score

GGGTTCCTCCT
binding signal [1]: -0.196 z-score
binding signal [2]: -1.42 z-score
binding signal [3]: -0.584 z-score
binding signal [4]: -0.636 z-score
binding signal [5]: -0.6 z-score
binding signal [6]: -0.937 z-score
binding signal [7]: -0.638 z-score
binding signal [8]: -0.934 z-score
binding signal [9]: -0.467 z-score

GAGTGCTTCCC
binding signal [1]: 0.545 z-score
binding signal [2]: -0.398 z-score
binding signal [3]: -0.0563 z-score
binding signal [4]: -0.232 z-score
binding signal [5]: -0.157 z-score
binding signal [6]: -0.589 z-score
binding signal [7]: -0.383 z-score
binding signal [8]: -0.23 z-score
binding signal [9]: 0.0743 z-score

AAAAGGTCCCC
binding signal [1]: 0.121 z-score
binding signal [2]: 0.934 z-score
binding signal [3]: 0.86 z-score
binding signal [4]: 0.799 z-score
binding signal [5]: 0.753 z-score
binding signal [6]: 1.08 z-score
binding signal [7]: 0.995 z-score
binding signal [8]: 0.454 z-score
binding signal [9]: 0.594 z-score

CGAAGGACCCT
binding signal [1]: -1.31 z-score
binding signal [2]: -1.42 z-score
binding signal [3]: -0.622 z-score
binding signal [4]: -0.948 z-score
binding signal [5]: -0.812 z-score
binding signal [6]: -0.928 z-score
binding signal [7]: -0.721 z-score
binding signal [8]: -1.47 z-score
binding signal [9]: -0.87 z-score

AAGGGGCTCCT
binding signal [1]: -0.668 z-score
binding signal [2]: 0.769 z-score
binding signal [3]: 0.959 z-score
binding signal [4]: 0.032 z-score
binding signal [5]: 0.753 z-score
binding signal [6]: 0.344 z-score
binding signal [7]: 0.791 z-score
binding signal [8]: -0.103 z-score
binding signal [9]: 0.392 z-score

CGAGTAACCCC
binding signal [1]: -0.498 z-score
binding signal [2]: -0.0762 z-score
binding signal [3]: -0.149 z-score
binding signal [4]: -0.232 z-score
binding signal [5]: -0.211 z-score
binding signal [6]: -0.188 z-score
binding signal [7]: 0.213 z-score
binding signal [8]: -0.0464 z-score
binding signal [9]: -0.115 z-score

GAAGTACCCCC
binding signal [1]: 0.109 z-score
binding signal [2]: 1.25 z-score
binding signal [3]: 0.815 z-score
binding signal [4]: 1.31 z-score
binding signal [5]: 1.14 z-score
binding signal [6]: 1.27 z-score
binding signal [7]: 1.33 z-score
binding signal [8]: 0.887 z-score
binding signal [9]: 0.946 z-score

GAGTATCCCCT
binding signal [1]: 0.0376 z-score
binding signal [2]: 1.26 z-score
binding signal [3]: 1.26 z-score
binding signal [4]: 1.29 z-score
binding signal [5]: 1.26 z-score
binding signal [6]: 1.28 z-score
binding signal [7]: 1.35 z-score
binding signal [8]: 0.928 z-score
binding signal [9]: 0.943 z-score

AGATAGATCCT
binding signal [1]: -0.82 z-score
binding signal [2]: -1.87 z-score
binding signal [3]: -0.716 z-score
binding signal [4]: -1.06 z-score
binding signal [5]: -1.23 z-score
binding signal [6]: -1.03 z-score
binding signal [7]: -0.915 z-score
binding signal [8]: -1.64 z-score
binding signal [9]: -0.98 z-score

GAGATACCCCT
binding signal [1]: -0.299 z-score
binding signal [2]: 0.87 z-score
binding signal [3]: 0.576 z-score
binding signal [4]: 0.915 z-score
binding signal [5]: 1.1 z-score
binding signal [6]: 0.817 z-score
binding signal [7]: 1.63 z-score
binding signal [8]: 0.434 z-score
binding signal [9]: 0.859 z-score

GGGAAAGCCCC
binding signal [1]: 3.52 z-score
binding signal [2]: 1.48 z-score
binding signal [3]: 3.39 z-score
binding signal [4]: 3.02 z-score
binding signal [5]: 3.27 z-score
binding signal [6]: 3.3 z-score
binding signal [7]: 2.95 z-score
binding signal [8]: 2.45 z-score
binding signal [9]: 3.53 z-score

AAAGGATCCCT
binding signal [1]: -0.446 z-score
binding signal [2]: -0.455 z-score
binding signal [3]: -0.198 z-score
binding signal [4]: -0.582 z-score
binding signal [5]: -0.469 z-score
binding signal [6]: -0.388 z-score
binding signal [7]: -0.424 z-score
binding signal [8]: -0.748 z-score
binding signal [9]: -0.634 z-score

AGGTGACTCCT
binding signal [1]: -0.642 z-score
binding signal [2]: -0.518 z-score
binding signal [3]: -0.228 z-score
binding signal [4]: -0.661 z-score
binding signal [5]: -0.704 z-score
binding signal [6]: -0.778 z-score
binding signal [7]: -0.791 z-score
binding signal [8]: -0.985 z-score
binding signal [9]: -0.779 z-score

CGAGGGTTCCC
binding signal [1]: -0.124 z-score
binding signal [2]: -0.573 z-score
binding signal [3]: -0.304 z-score
binding signal [4]: -0.206 z-score
binding signal [5]: -0.377 z-score
binding signal [6]: -0.397 z-score
binding signal [7]: -0.335 z-score
binding signal [8]: -0.0483 z-score
binding signal [9]: -0.0728 z-score

GAAATAGTCCC
binding signal [1]: 0.835 z-score
binding signal [2]: 1.16 z-score
binding signal [3]: 1.31 z-score
binding signal [4]: 1.16 z-score
binding signal [5]: 0.964 z-score
binding signal [6]: 1.38 z-score
binding signal [7]: 0.953 z-score
binding signal [8]: 0.838 z-score
binding signal [9]: 0.853 z-score

CAAGTAATCCC
binding signal [1]: -0.158 z-score
binding signal [2]: -0.156 z-score
binding signal [3]: -0.0587 z-score
binding signal [4]: -0.365 z-score
binding signal [5]: -0.426 z-score
binding signal [6]: -0.117 z-score
binding signal [7]: -0.123 z-score
binding signal [8]: 0.0809 z-score
binding signal [9]: -0.302 z-score

CAGTGCATCCT
binding signal [1]: -0.475 z-score
binding signal [2]: -2.12 z-score
binding signal [3]: -0.705 z-score
binding signal [4]: -0.986 z-score
binding signal [5]: -0.986 z-score
binding signal [6]: -1.19 z-score
binding signal [7]: -1.04 z-score
binding signal [8]: -1.59 z-score
binding signal [9]: -0.988 z-score

AAGGGCACCCC
binding signal [1]: -0.322 z-score
binding signal [2]: -0.576 z-score
binding signal [3]: -0.342 z-score
binding signal [4]: -0.454 z-score
binding signal [5]: -0.414 z-score
binding signal [6]: -0.379 z-score
binding signal [7]: -0.217 z-score
binding signal [8]: -0.33 z-score
binding signal [9]: -0.364 z-score

CAAATTTTCCC
binding signal [1]: 2.86 z-score
binding signal [2]: 1.18 z-score
binding signal [3]: 1.47 z-score
binding signal [4]: 1.48 z-score
binding signal [5]: 1.47 z-score
binding signal [6]: 1.08 z-score
binding signal [7]: 1.27 z-score
binding signal [8]: 1.5 z-score
binding signal [9]: 1.39 z-score

CAATGTTCCCT
binding signal [1]: 0.185 z-score
binding signal [2]: 0.396 z-score
binding signal [3]: 0.137 z-score
binding signal [4]: -0.019 z-score
binding signal [5]: -0.0733 z-score
binding signal [6]: 0.0726 z-score
binding signal [7]: 0.0791 z-score
binding signal [8]: 0.0457 z-score
binding signal [9]: -0.175 z-score

AGAATCCCCCC
binding signal [1]: 1.06 z-score
binding signal [2]: 1.63 z-score
binding signal [3]: 2.16 z-score
binding signal [4]: 2.66 z-score
binding signal [5]: 2.29 z-score
binding signal [6]: 2.64 z-score
binding signal [7]: 2.51 z-score
binding signal [8]: 1.9 z-score
binding signal [9]: 2.21 z-score

AAAATCTTCCC
binding signal [1]: 1.32 z-score
binding signal [2]: 0.807 z-score
binding signal [3]: 0.256 z-score
binding signal [4]: 0.764 z-score
binding signal [5]: 0.419 z-score
binding signal [6]: 0.54 z-score
binding signal [7]: 0.162 z-score
binding signal [8]: 1.06 z-score
binding signal [9]: 0.488 z-score

GGGTAAGTCCT
binding signal [1]: 1.28 z-score
binding signal [2]: 0.161 z-score
binding signal [3]: 1.41 z-score
binding signal [4]: 0.335 z-score
binding signal [5]: 0.851 z-score
binding signal [6]: 0.207 z-score
binding signal [7]: 0.217 z-score
binding signal [8]: 0.357 z-score
binding signal [9]: 0.997 z-score

GAGAGATTCCC
binding signal [1]: 1.47 z-score
binding signal [2]: 0.649 z-score
binding signal [3]: 0.325 z-score
binding signal [4]: 0.844 z-score
binding signal [5]: 0.545 z-score
binding signal [6]: 0.433 z-score
binding signal [7]: 0.292 z-score
binding signal [8]: 0.909 z-score
binding signal [9]: 0.551 z-score

GGATAGTCCCT
binding signal [1]: 1 z-score
binding signal [2]: 1.18 z-score
binding signal [3]: 1.57 z-score
binding signal [4]: 1.47 z-score
binding signal [5]: 1.43 z-score
binding signal [6]: 0.994 z-score
binding signal [7]: 1.65 z-score
binding signal [8]: 1.15 z-score
binding signal [9]: 1.82 z-score

AAAATTTTCCT
binding signal [1]: 1.75 z-score
binding signal [2]: 0.214 z-score
binding signal [3]: 0.0641 z-score
binding signal [4]: 0.434 z-score
binding signal [5]: 0.225 z-score
binding signal [6]: -0.311 z-score
binding signal [7]: -0.176 z-score
binding signal [8]: 0.47 z-score
binding signal [9]: 0.322 z-score

CGATGTGTCCC
binding signal [1]: 0.341 z-score
binding signal [2]: -0.155 z-score
binding signal [3]: 0.228 z-score
binding signal [4]: 0.0812 z-score
binding signal [5]: 0.0701 z-score
binding signal [6]: -0.0289 z-score
binding signal [7]: 0.0454 z-score
binding signal [8]: 0.132 z-score
binding signal [9]: 0.074 z-score

GGAAGGGCCCC
binding signal [1]: -0.533 z-score
binding signal [2]: -0.314 z-score
binding signal [3]: -0.0891 z-score
binding signal [4]: 0.16 z-score
binding signal [5]: 0.159 z-score
binding signal [6]: -0.313 z-score
binding signal [7]: -0.107 z-score
binding signal [8]: -0.00222 z-score
binding signal [9]: 0.327 z-score
